# Screens: PubChem BioAssay, National Center for Advancing Translational Sciences (NCATS)
# Compounds with a hit are over-represented: about 9% of the library has one in this group of screens.
# LMNA splice mod = LMNA splicing modulation. HeLa LMNA splicing GFP/RFP minigene ratio, 48 h. Potency, µM (highest dose often 46.1 µM), usual class: inhibitors. 0.01% of 200,000 active. AID 1487; active = well fitted inhibition curve with a large enough effect in the signal ratio, with a control signal flat, not every such curve was filed as active; inconclusive = small, poorly fitted or top-dose-only effect, or effect the other way, or a change in a side signal; the % refers to the signal ratio
#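 S3 HeLa stable clones carrying a lamin A-EGFP splicing minigene plus DsRed2 were seeded at 600 cells/well in Opti-MEM with 2% FBS, pin-dosed and incubated 48 h at 37°C. Acumen cytometry (488 nm) gave the GFP/RFP total-intensity ratio.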
# Luc counter = blocks Kinase-Glo luciferase, a counter-screen artifact; Kinase-Glo luciferase, ATP luminescence, 8 min; 0.28% of 200,000 active; AID 1379; Potency, µM (highest dose often 38.3 µM), hits mostly inhibitors; also: nearly all actives have a fitted effect of over 60% in size
#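 Recombinant Kinase-Glo luciferase, 10 uM ATP (linear range), luciferin; imidazole pH 7.2 / KCl / MgCl2 / Tween / BSA buffer; 8 min RT; luminescence.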
# ALDH1A1 inh = inhibitors of human aldehyde dehydrogenase 1A1; P00352; AID 1030; Potency, µM (titrated, usually from 75.3 µM), actives largely listed as inhibitors; 7.3% of 220,000 active; Purified ALDH1A1, NADH fluorescence, propionaldehyde substrate; active = well fitted inhibition curve with a large enough effect, not every such curve was filed as active; inconclusive = small, poorly fitted or top-dose-only effect, or another doubt; inactive = no such curve, though single readings can be large or run the other way
# HPGD block = blocks human HPGD enzyme activity | P15428 | purified HPGD, NADH fluorescence kinetic, PGE2 substrate | Potency, µM, hits mostly inhibitors | 4.3% of 150,000 active | AID 894; active = well fitted inhibition curve with a large enough effect, not every such curve was filed as active; inconclusive = small, poorly fitted or top-dose-only effect, or another doubt; inactive = no such curve, though single readings can be large or run the other way
# Target sequence (P15428 whole entry, looked up): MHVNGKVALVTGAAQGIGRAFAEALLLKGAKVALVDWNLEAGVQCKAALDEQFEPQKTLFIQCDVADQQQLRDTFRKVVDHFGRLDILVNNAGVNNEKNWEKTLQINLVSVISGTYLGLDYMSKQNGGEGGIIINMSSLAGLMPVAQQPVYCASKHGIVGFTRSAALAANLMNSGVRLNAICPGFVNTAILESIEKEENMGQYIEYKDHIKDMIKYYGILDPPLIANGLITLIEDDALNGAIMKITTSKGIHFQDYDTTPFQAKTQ
#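 20 nM HPGD preincubated 15 min at room temperature with compound in 50 mM Tris-HCl pH 8, 0.01% Tween 20. Started with 1 mM NAD+ and 30 uM prostaglandin E2; NADH fluorescence (360/450 nm) read 5 times over 30-s intervals, last minus first.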
# IMPase Li inh = membrane-permeable IMPase blocker, potentiated with lithium. CHO-M1 cells, IP1 TR-FRET (IP-One), carbachol + lithium. Potency, µM (series often up to 59.4 µM), actives largely listed as inhibitors. 0.35% of 210,000 active. AID 1457;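 also: IP1 builds up when IMPase is blocked and the TR-FRET signal falls; nearly all actives have a fitted effect of over 50% in size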
#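 CHO cells stably expressing M1 receptor (2000/well, cultured 16–30 h) treated 30 min at 37C with compound plus low lithium. Cytosolic IP1 by TR-FRET (665/620 ratio and 620 channel) after 10 min lysis; AC50 by Hill fit.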
# Numbers stand for hits; 0 = inactive; ? = inconclusive; - = not tested or not shown; [ ] = remark or other dose. Unless noted, calls follow the shape of the dose curve; as a rule, active = well fitted curve in the direction sought with a large enough effect; inconclusive = small, poorly fitted or top-dose-only effect, or another doubt; inactive = no such curve, though single readings can be large; an effect the other way counts as inactive or inconclusive.
SMILES,LMNA splice mod,Luc counter,ALDH1A1 inh,HPGD block,IMPase Li inh
O=S(=O)(NCCSc1nnnn1-c1ccccc1)c1cccs1,0,0,13µM,0,0
Cc1ccc(NC(=O)CSc2nc(=O)n(CCN3CCOCC3)c3c2CCC3)c(C)c1,0,-,-,-,-
CCOc1ccc(CN(C)C(=O)CCl)cc1,-,0,0.0501µM,-,0
O=C(O)/C=C/C(=O)Nc1ccc2c(c1)NC(=O)CO2,-,0,22µM,-,0
Cc1ccc(C)c(Oc2nnnn2-c2ccccc2)c1,0,0,0,0,0
CC(C)c1cc(=O)oc2c3c4c(cc12)CCCN4CCC3,?,0,?,?,0
CCSCc1nnc(SCC(=O)Nc2cccc(SC)c2)n1C,0,0,20µM,0,0
Cc1[nH]nc(N=CC2=C(O)CC(C)(C)CC2=O)c1-c1ccc(Cl)cc1,0,0,14.1µM,0,0
Cc1ccc(N=Nc2c(C)[nH]n(C(N)=S)c2=O)cc1C,?,0,?,0,0
O=C(CCCC(=O)N1CCN(c2ccc([N+](=O)[O-])cc2)CC1)c1ccccc1,0,0,28.2µM,0,0
Cc1cc(C)cc(N2CN=c3s/c(=C\c4ccco4)c(=O)n3C2)c1,0,0,0,0,0
CC(C)(C[C@@]1(C)NC(=O)NC1=O)OCc1ccccc1,-,0[7.66 µM],0[13.5 µM],0,0
CN(C)c1ccc(/C=N/NC(=O)c2ccnn2C)cc1,-,1.8µM,?,-,0
CC(=O)Nc1c(C(=O)N2CCOCC2)cnn1-c1ccc(C)c(C)c1,0,0,0,0,0
CNC(=S)NCc1ccc2[nH]c3c(c2c1)CCCC3,-,0,25.1µM,-,0
CC(C)(C)c1ccc(NC(=O)c2ccccc2)c([N+](=O)[O-])c1,-,0,0,-,0
O=C(C[n+]1ccc(C(=O)NCc2ccccc2)cc1)c1ccc2c(c1)OCCO2,-,0,3.55µM,-,0
Nc1nc2ccc(S(=O)(=O)N3CCCCC3)cc2s1,0,0,6.3µM,14µM,0
Cc1ccc(/C=N/c2sc(Cc3ccccc3)c(C)c2C(N)=O)o1,0,0,?,0,0
O=C(CCCCC(=O)N1CCN(c2ccccc2)CC1)N1CCN(c2ccccc2)CC1,?,0,0,0,0
O=C(c1cccs1)n1nc(-c2ccco2)nc1SCc1ccccc1,0,0,0,?,0
CCC(=O)Nc1sc2c(c1C#N)CC(C)(CC)OC2 (stereo not given),0,0,0,40µM,0
Cc1nc(SC2CC(=O)N(c3ccccc3)C2=O)n[nH]1 (stereo not given),-,0,0.35µM,-,0
O=C1N(Cc2ccccc2F)c2ccccc2C12OCCCO2,0,0,22µM,0,0
Cc1cccn2c(=O)c(/C=C(\C#N)C(=O)NCc3ccco3)c(N3CCC(C(N)=O)CC3)nc12,0,0,?,0,0
SMILES,LMNA splice mod,Luc counter,ALDH1A1 inh,HPGD block,IMPase Li inh
Cn1cc(CN2CCc3c([nH]c4ccccc34)C2C(C)(C)C)cn1 (stereo not given),-,-,0,-,0
COC(=O)c1ccc2c(c1)C(C)(C)C(/C=C/c1ccccc1O)=[N+]2C,?,4.47µM,?,?,0
N#CC1=C2SCN(Cc3ccco3)CN2C(=O)CC1c1ccccc1F (stereo not given),0,0,10µM,18µM,0
C=CCN1C(=O)C2(/C(=C(\O)c3ccc4c(c3)OCCO4)C(=O)C(=O)N2CCCOC)c2ccccc21 (stereo not given),0,0,2.8µM,0,0
Cc1nc(N)sc1-c1csc(NCc2ccccc2)n1,?,0,2.2µM,18µM,0
CC1CC(C)CN(C(=O)c2ccc(CSc3nc4ccncc4[nH]3)cc2)C1 (stereo not given),?,0,0,5.6µM,0
O=C(c1csc2ccccc12)n1cccn1,0,0,11µM,0,0
CCOC(=O)c1c(S(=O)(=O)N2CCCC(C(=O)NCc3cccc(OC)c3)C2)c(C)n(C)c1C (stereo not given),0,-,-,-,-
Cc1cc(C(=O)NC2CCCCC2)c(C)n1-c1ccc(F)cc1,0,0,14µM,4.5µM,0
Cc1cccc(C)c1-n1nnnc1-c1cnccc1C(F)(F)F,-,-,20µM,-,-
CC(C)Cc1nc2oc3c(NCC4CCCO4)ncnc3c2c2c1CCC2 (stereo not given),?,0,?,0,0
Cc1cc(C)n(CCOc2ccc(Cl)cc2Cl)n1,0,0,0,32µM,0
O=C(Nc1ccc2c(c1)OCO2)c1ccc(NC2CC2)c([N+](=O)[O-])c1,0,0,0,0,0
O=c1nc2n(c3c4c(sc13)CCC4)CCC2,0,0,18µM,0,0
